Laboratory results as given in the supplement of paper PMC12669032.
Values without a mark were called inactive.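 The calls were made as follows: active = AUC reduced over 20% with Padj below 0.05 in at least 2 of 3 replicates; inactive = otherwise.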

Key:
Assay in all cases: growth AUC relative to DMSO control (median of replicates) (fraction); higher = more growth (less inhibition), active = hit call of the paper
Details in all cases: 20 µM; 24 h
Akkermansia muciniphila = system: Akkermansia muciniphila
How it was run: (§1)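 For each compound at 20 µM (1% DMSO), gut bacterial monocultures seeded at OD600 0.05 grew anaerobically in mGAM at 37 °C in round-bottom 96-well plates. Hourly OD600 readings over 24 h gave growth curves whose minimum OD was set to 0. Area under these curves was normalised to the plate median of solvent-only wells, or to row and column medians on the industrial chemical plate. Values are medians of three biological replicates grown on separate days.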

Bacteroides caccae = system: Bacteroides caccae
How it was run: as §1

Bacteroides clarus = system: Bacteroides clarus
How it was run: as §1

Bacteroides dorei = system: Bacteroides dorei
How it was run: as §1

Bacteroides stercoris = system: Bacteroides stercoris
How it was run: as §1

[1] = system: Bacteroides thetaiotaomicron
How it was run: as §1

Bacteroides uniformis = system: Bacteroides uniformis
How it was run: as §1

[2] = system: Bifidobacterium longum subsp. longum
How it was run: as §1

Clostridium difficile = system: Clostridium difficile
How it was run: as §1

Collinsella aerofaciens = system: Collinsella aerofaciens
How it was run: as §1

Coprococcus comes = system: Coprococcus comes
How it was run: as §1

Escherichia coli ED1a = system: Escherichia coli ED1a
How it was run: as §1

Escherichia coli IAI1 = system: Escherichia coli IAI1
How it was run: as §1

Eubacterium rectale = system: Eubacterium rectale
How it was run: as §1

[3] = system: Fusobacterium nucleatum subsp. animalis
How it was run: as §1

Lactobacillus gasseri = system: Lactobacillus gasseri
How it was run: as §1

Lactobacillus paracasei = system: Lactobacillus paracasei
How it was run: as §1

Odoribacter splanchnicus = system: Odoribacter splanchnicus
How it was run: as §1

[4] = system: Parabacteroides distasonis
How it was run: as §1

Parabacteroides merdae = system: Parabacteroides merdae
How it was run: as §1

Compound	growth AUC (Akkermansia muciniphila)	growth AUC (Bacteroides caccae)	growth AUC (Bacteroides clarus)	growth AUC (Bacteroides dorei)	growth AUC (Bacteroides stercoris)	growth AUC [1]	growth AUC (Bacteroides uniformis)	growth AUC [2]	growth AUC (Clostridium difficile)	growth AUC (Collinsella aerofaciens)	growth AUC (Coprococcus comes)	growth AUC (Escherichia coli ED1a)	growth AUC (Escherichia coli IAI1)	growth AUC (Eubacterium rectale)	growth AUC [3]	growth AUC (Lactobacillus gasseri)	growth AUC (Lactobacillus paracasei)	growth AUC (Odoribacter splanchnicus)	growth AUC [4]	growth AUC (Parabacteroides merdae)
CCCCCCC(C)OC(=O)C(C)Oc1ccc(Cl)cc1C (stereo not given)	0.913	0.996	0.973	0.983	0.983	1	1.02	0.848	1.01	0.968	0.994	0.985	0.999	0.96	0.956	1	0.909	1.03	1.01	0.989
CC(C)(NC(=O)C(Br)C(C)(C)C)c1ccccc1 (stereo not given)	0.896	1.01	0.924	0.995	0.766	0.971	1.06	0.84	1.01	1.01	0.959	1.01	0.983	0.889	0.895	1.12	0.895	0.983	0.97	0.95
CCCOc1nc2ccc(I)cc2c(=O)n1CCC	0.956	0.995	0.896	1.01	0.905	0.936	0.95	0.937	0.964	0.952	1.04	0.991	0.974	0.996	0.973	0.833	0.976	1.05	0.647 (active)	0.923
CCCCCCCC/C=C\CCCCCCCC(N)=O	0.936	0.999	0.991	0.977	0.875	0.982	0.998	0.849	1.01	0.857	0.869	0.991	0.953	1.14	1.02	0.962	1.02	1.04	0.96	0.955
CCCCCCCCOC(=O)COc1cc(Cl)c(Cl)cc1Cl	1.05	0.98	1	0.968	1.11	1.01	0.982	0.97	1.02	0.94	0.946	1.02	1.01	0.995	1.02	0.977	1.11	1.08	1.03	1.01
CCOC(=O)C1CC(=O)C(=C(O)C2CC2)C(=O)C1 (stereo not given)	1.01	1.03	0.965	0.979	0.982	1	0.972	1.03	1.01	0.986	1.02	0.972	1.01	0.961	1.01	1.01	0.937	0.976	0.984	1.03
CC1(C)C(C(=O)OC(C#N)c2cccc(Oc3ccccc3)c2)C1C(Br)C(Br)(Br)Br (stereo not given)	0.951	0.934	1.04	0.995	1.2	1	0.943	1.03	1.03	0.939	0.99	1.02	1.01	0.996	1.05	1.04	1.12	1.06	0.998	1
COC1CCC2(CC1)NC(=O)C(c1cc(C)ccc1C)C2O (stereo not given)	1.08	0.974	1.04	1.02	1.14	0.999	1.02	1.05	1.01	1.05	1.04	1.03	1.03	1.11	1.16	0.99	1.03	1.01	1.07	1.02
CNC(=O)/C(=N/OC)c1ccccc1CO/N=C(C)/C(=N/OC)C(/C)=N/OC	0.957	0.983	0.98	1	0.991	0.976	0.976	0.989	0.979	1.03	1.01	1.01	1.05	0.928	0.91	1.16	0.998	0.989	0.997	0.976
CCOC(=O)c1ccc(O)cc1	1.17	0.967	1.01	0.842	0.993	0.991	1	1.02	1.01	1	1	0.974	0.969	1.07	1.05	0.822	0.978	0.988	0.893	0.976
Cc1c(Br)c2ccc(F)cc2n1S(=O)(=O)c1ncn(S(=O)(=O)N(C)C)n1	0.998	1.05	1	1.01	0.997	1	0.993	1.05	1.07	1.07	1.03	0.999	1.11	0.989	1.08	1.04	0.981	0.957	0.861	0.949
CCOC(=O)[C@@H](C)Oc1ccc(Oc2cnc3cc(Cl)ccc3n2)cc1	0.987	0.9	0.965	0.967	0.996	0.998	0.947	1.01	1.01	1.01	0.983	0.997	1.01	1.01	0.992	1.03	0.917	0.984	1.02	0.99
CCC/C(=N\OCC(C)Oc1ccc(Cl)cc1)C1=C(O)CC(C2CCCSC2)CC1=O (stereo not given)	0.924	0.949	0.958	1	0.843	0.901	0.939	0.91	1.02	0.973	0.979	0.98	0.987	0.906	0.913	1.02	0.706	1.07	0.885	0.938
CCOC(=O)C(C)Oc1ccc(Oc2nc3ccc(Cl)cc3o2)cc1 (racemic)	1.1	0.973	0.96	0.94	0.898	0.971	0.981	0.989	1.01	0.947	0.993	0.967	0.949	0.987	0.929	0.91	0.97	1.01	0.824	0.969
CCOC(=O)Cc1[nH]nc2ccc(Cl)cc12	0.921	1.01	1.01	0.996	1.15	1.01	1.01	0.989	1	0.969	0.976	1.02	1	1.03	1.08	1.02	0.917	1.08	0.983	1.03
CCOC(=O)NCCOc1ccc(Oc2ccccc2)cc1	0.87	0.934	0.928	0.854	0.968	0.891	0.958	0.914	0.98	0.984	0.954	1	0.976	0.956	0.943	1.03	0.949	0.931	0.932	0.974
